Records with an inconclusive call do not appear. Entries that show only a call come without a potency. The source made the active and inactive calls. Calls come from the whole dose curve; as a rule, active = well fitted activation curve with a large enough effect; inconclusive = small, poorly fitted or top-dose-only effect; inactive = flat fitted curve, though single readings scatter.

A short description of one assay: Cellular Toxicity (caspase-3) Mesangial (AID 660).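 Note: combined caspase 3 and 7 activity read by Caspase-Glo luminescence; cells exposed to compound for 16 h before the caspase read.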 The note with it: mesangial cells, normalized: DMSO 0%, 100 µM tamoxifen 100%; series mostly up to 91.7 µM. The method in brief: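 Mesangial cells, 1000/well, 5 h settle at 37 °C; compound 16 h, 37 °C; Caspase-Glo 3/7 reagent 20 min RT; luminescence. Norm.: DMSO = 0%, tamoxifen 100 uM = 100%. AC50, Hill fit.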
As to `Oc1cccc(Cl)c1Cl`, the outcome was inactive.

In the case of `CCC/C=N/O`, the compound was classed as inactive.

Take `Nc1cccc2ccccc12`: the compound was classed as inactive.

For `Cc1cnc[nH]1`, the compound was classed as inactive.

For `CN(C)N=O`, the result was inactive.

With `COc1c(C(C)(C)C)cc([N+](=O)[O-])c(C)c1[N+](=O)[O-]`, the compound was classed as inactive.

As for `C=C(Cl)CCl`, the outcome was inactive.

As for `ClCCOCOCCCl`, the call was inactive.

Turning to `CC12CC1(C)C(=O)N(c1cc(Cl)cc(Cl)c1)C2=O` (stereo unspecified), the compound was classed as inactive.

For `CC(C)(Cl)[N+](=O)[O-]`, the result was inactive.

With `Cl/C=C/Cl`, the result was inactive.

As to `CCCCOCC1CO1` (stereo unspecified), the call was inactive.

As to `O=C(O)c1cccc(Cl)c1`, the compound was classed as inactive.

In the case of `C1CC2OC2CC1C1CO1` (stereo unspecified), the compound was classed as inactive.

Regarding `Brc1cccc(-c2ccccc2)c1`, the result was inactive.

Take `Oc1c(Cl)cccc1Cl`: the result was inactive.

Regarding `ClCCOCCCl`, the result was inactive.

For the compound `CCNCC`, the compound was called inactive.

For the compound `CC(C)C#N`, the result was inactive.

For `Cl/C=C\Cl`, the call was inactive.

Turning to `c1ccc2c(c1)CCNC2`, the outcome was inactive.

With `CCBr`, the compound was called inactive.

On to `O=[N+]([O-])c1ccc(Cl)c(Cl)c1Cl`, for which the outcome was inactive.

Regarding `N#CCCC#N`, the result was inactive.

As for `Cc1ccccc1[N+](=O)[O-]`, the compound was called inactive.

On to `OCCBr`, for which the outcome was inactive.

In the case of `C=CC(=O)OCCN(C)C`, the outcome was inactive.

As for `CC(C)(C)C(O)(CCc1ccc(Cl)cc1)Cn1cncn1` (stereo unspecified), the outcome was inactive.

On to `N#CCCCCC#N`, for which the compound was called inactive.

In the case of `CN=C=O`, the result was inactive.

For `c1ccc(C2CO2)cc1` (stereo unspecified), the outcome was inactive.

As for `CCCCCC[N+](=O)[O-]`, the compound was called inactive.

Turning to `OCC(Cl)CCl` (stereo unspecified), the compound was classed as inactive.

On to `COc1ccc(C=O)cc1`, for which the outcome was inactive.

Consider `Nc1ccc(Cl)c(Cl)c1`, for which the result was inactive.

On to `CC(=O)[O-].CC(=O)[O-].CC(=O)[O-].[Cr+3]`, for which the result was inactive.

As for `CC(=O)CCC(C)=O`, the compound was classed as inactive.

Regarding `C=CC(=O)OCC(CC)CCCC` (stereo unspecified), the compound was classed as inactive.

As for `CC(C#N)CCC#N` (stereo unspecified), the compound was classed as inactive.

Another assay in a line: Cellular Toxicity (caspase-3) SK-N-SH (AID 661). Conditions: SK-N-SH caspase-3 activation, qHTS; series mostly up to 91.7 µM. The method in brief: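 Human neuroblastoma SK-N-SH, 1500 cells/well, 5 hr pre-incubation, then compound 16 hr, 37 °C. Caspase-Glo 3/7 reagent, 1 hr RT, luminescence. Norm. to DMSO/10 uM staurosporine; Hill-fit AC50.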
(In qHTS, concentration-response curves come from the screen itself.)
Turning to `Oc1cccc(Cl)c1Cl`, the Potency result was “inactive”.

Consider `CCC/C=N/O`, for which the Potency entry is “inactive”.

With `Nc1cccc2ccccc12`, the Potency result was “inactive”.

Turning to `Cc1cnc[nH]1`, the Potency result is “inactive”.

Consider `CN(C)N=O`, for which the Potency result is “inactive”.

`COc1c(C(C)(C)C)cc([N+](=O)[O-])c(C)c1[N+](=O)[O-]`: the Potency result was “inactive”.

In the case of `C=C(Cl)CCl`, the Potency entry was “inactive”.

With `ClCCOCOCCCl`, the Potency result was “inactive”.

On to `CC12CC1(C)C(=O)N(c1cc(Cl)cc(Cl)c1)C2=O` (stereo unspecified), for which the Potency result is “inactive”.

Take `CC(C)(Cl)[N+](=O)[O-]`: the Potency result was “inactive”.

On to `Cl/C=C/Cl`, for which the Potency entry was “inactive”.

In the case of `CCCCOCC1CO1` (stereo unspecified), the Potency result is “inactive”.

With `O=C(O)c1cccc(Cl)c1`, the Potency entry was “inactive”.

For the compound `C1CC2OC2CC1C1CO1` (stereo unspecified), the Potency entry is “inactive”.

Turning to `Brc1cccc(-c2ccccc2)c1`, the Potency entry is “inactive”.

As for `Oc1c(Cl)cccc1Cl`, the Potency entry was “inactive”.

For `ClCCOCCCl`, the Potency entry was “inactive”.

`CCNCC`: the Potency entry was “inactive”.

On to `CC(C)C#N`, for which the Potency entry is “inactive”.

For `Cl/C=C\Cl`, the Potency result was “inactive”.

`c1ccc2c(c1)CCNC2`: the Potency result was “inactive”.

With `CCBr`, the Potency entry is “inactive”.

Take `O=[N+]([O-])c1ccc(Cl)c(Cl)c1Cl`: the Potency result is “inactive”.

For the compound `N#CCCC#N`, the Potency result is “inactive”.

For `Cc1ccccc1[N+](=O)[O-]`, the Potency result is “inactive”.

As to `OCCBr`, the Potency result is “inactive”.

For `C=CC(=O)OCCN(C)C`, the Potency entry was “inactive”.

For the compound `CC(C)(C)C(O)(CCc1ccc(Cl)cc1)Cn1cncn1` (stereo unspecified), the Potency result was “inactive”.

Consider `N#CCCCCC#N`, for which the Potency result was “inactive”.

Take `CN=C=O`: the Potency result is “inactive”.

With `c1ccc(C2CO2)cc1` (stereo unspecified), the Potency entry is “inactive”.

Regarding `CCCCCC[N+](=O)[O-]`, the Potency entry was “inactive”.

On to `OCC(Cl)CCl` (stereo unspecified), for which the Potency result was “inactive”.

As to `COc1ccc(C=O)cc1`, the Potency entry was “inactive”.

For the compound `Nc1ccc(Cl)c(Cl)c1`, the Potency entry was “inactive”.

In the case of `CC(=O)[O-].CC(=O)[O-].CC(=O)[O-].[Cr+3]`, the Potency result is “inactive”.

For the compound `CC(=O)CCC(C)=O`, the Potency result was “inactive”.

For the compound `C=CC(=O)OCC(CC)CCCC` (stereo unspecified), the Potency result was “inactive”.

Regarding `CC(C#N)CCC#N` (stereo unspecified), the Potency result was “inactive”.

A short description of the next assay: Cellular Toxicity (caspase-3) H-4-II-E (AID 663).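 Note: cells exposed to compound for 16 hr before readout.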 The note with it: H-4-II-E rat hepatoma; Potency: caspase-3 activation; series mostly up to 92.2 µM. The essentials:
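Apoptosis induction is scored as increased luminescence from caspase 3/7 substrate cleavage in rat hepatoma H-4-II-E cells exposed to compound for 16 hr. Activity is scaled between DMSO and 100 uM tamoxifen.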
`Oc1cccc(Cl)c1Cl`: the Potency entry is “inactive”.

With `CCC/C=N/O`, the Potency entry is “inactive”.

As to `Nc1cccc2ccccc12`, the Potency result is “inactive”.

With `Cc1cnc[nH]1`, the Potency entry is “inactive”.

With `COc1c(C(C)(C)C)cc([N+](=O)[O-])c(C)c1[N+](=O)[O-]`, the Potency result is “inactive”.

For the compound `C=C(Cl)CCl`, the Potency result was “inactive”.

For the compound `ClCCOCOCCCl`, the Potency entry is “inactive”.

Consider `CC12CC1(C)C(=O)N(c1cc(Cl)cc(Cl)c1)C2=O` (stereo unspecified), for which the Potency result was “inactive”.

As for `CC(C)(Cl)[N+](=O)[O-]`, the Potency result is “inactive”.

In the case of `Cl/C=C/Cl`, the Potency entry is “inactive”.

With `CCCCOCC1CO1` (stereo unspecified), the Potency result is “inactive”.

For `O=C(O)c1cccc(Cl)c1`, the Potency entry was “inactive”.

For the compound `Brc1cccc(-c2ccccc2)c1`, the Potency result was “inactive”.

As to `Oc1c(Cl)cccc1Cl`, the Potency result is “inactive”.

Turning to `CCNCC`, the Potency entry was “inactive”.

`CC(C)C#N`: the Potency entry is “inactive”.

Take `Cl/C=C\Cl`: the Potency result was “inactive”.

For the compound `c1ccc2c(c1)CCNC2`, the Potency entry was “inactive”.

For the compound `CCBr`, the Potency result was “inactive”.

Take `O=[N+]([O-])c1ccc(Cl)c(Cl)c1Cl`: the Potency entry is “inactive”.

Consider `N#CCCC#N`, for which the Potency entry was “inactive”.

Take `Cc1ccccc1[N+](=O)[O-]`: the Potency entry was “inactive”.

`OCCBr`: the Potency result was “inactive”.

Take `C=CC(=O)OCCN(C)C`: the Potency entry is “inactive”.

As to `N#CCCCCC#N`, the Potency result was “inactive”.

For `CN=C=O`, the Potency entry is “inactive”.

With `c1ccc(C2CO2)cc1` (stereo unspecified), the Potency result is “inactive”.

On to `CCCCCC[N+](=O)[O-]`, for which the Potency result is “inactive”.

`OCC(Cl)CCl` (stereo unspecified): the Potency result was “inactive”.

For `COc1ccc(C=O)cc1`, the Potency result was “inactive”.

In the case of `Nc1ccc(Cl)c(Cl)c1`, the Potency result was “inactive”.

In the case of `CC(=O)[O-].CC(=O)[O-].CC(=O)[O-].[Cr+3]`, the Potency result is “inactive”.

With `CC(=O)CCC(C)=O`, the Potency entry was “inactive”.

Take `CC(C#N)CCC#N` (stereo unspecified): the Potency result was “inactive”.

A short description of the next assay: Cellular Toxicity (caspase-3) Hek293 (AID 664).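 Note: cells exposed to compound for 16 h at 37 °C before readout.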 Conditions: HEK293 caspase-3 activation, DMSO = 0%, 100 µM tamoxifen = 100%; at 92.2 µM (top of the series). The method in brief:
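Cells plated, 5 hr at 37 °C; compounds added; 16 hr at 37 °C; Caspase-Glo 3/7 reagent, 20 min RT; luminescence read. Activation expressed relative to DMSO and 100 uM tamoxifen, AC50 by Hill model.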
In the case of `Oc1cccc(Cl)c1Cl`, the caspase-3 activation was 0.0996% (inactive).

Consider `CCC/C=N/O`, for which the caspase-3 activation is -0.0645% (inactive).

Consider `Nc1cccc2ccccc12`, for which the caspase-3 activation is 156% (active).

For `Cc1cnc[nH]1`, the caspase-3 activation is -0.172% (inactive).

On to `CN(C)N=O`, for which the caspase-3 activation is 5.49% (inactive).

As to `COc1c(C(C)(C)C)cc([N+](=O)[O-])c(C)c1[N+](=O)[O-]`, the caspase-3 activation is 1.65% (inactive).

With `C=C(Cl)CCl`, the caspase-3 activation was 0.722% (inactive).

As to `ClCCOCOCCCl`, the caspase-3 activation was -1.31% (inactive).

For `CC12CC1(C)C(=O)N(c1cc(Cl)cc(Cl)c1)C2=O` (stereo unspecified), the caspase-3 activation was 1.47% (inactive).

Turning to `CC(C)(Cl)[N+](=O)[O-]`, the caspase-3 activation is -0.194% (inactive).

Turning to `Cl/C=C/Cl`, the caspase-3 activation was -0.612% (inactive).

Regarding `CCCCOCC1CO1` (stereo unspecified), the caspase-3 activation was 3.87% (inactive).

With `O=C(O)c1cccc(Cl)c1`, the caspase-3 activation was -0.358% (inactive).

Turning to `C1CC2OC2CC1C1CO1` (stereo unspecified), the caspase-3 activation was -2.81% (inactive).

As to `Brc1cccc(-c2ccccc2)c1`, the caspase-3 activation is -1.08% (inactive).

`Oc1c(Cl)cccc1Cl`: the caspase-3 activation was 1.84% (inactive).

`ClCCOCCCl`: the caspase-3 activation was -1.83% (inactive).

Take `CCNCC`: the caspase-3 activation is 1.2% (inactive).

For the compound `CC(C)C#N`, the caspase-3 activation was 1.03% (inactive).

On to `Cl/C=C\Cl`, for which the caspase-3 activation was 0.708% (inactive).

On to `c1ccc2c(c1)CCNC2`, for which the caspase-3 activation is -0.664% (inactive).

In the case of `CCBr`, the caspase-3 activation was 2.63% (inactive).

`O=[N+]([O-])c1ccc(Cl)c(Cl)c1Cl`: the caspase-3 activation was -0.669% (inactive).

Take `N#CCCC#N`: the caspase-3 activation is 1.14% (inactive).

For `Cc1ccccc1[N+](=O)[O-]`, the caspase-3 activation is -0.618% (inactive).

As for `OCCBr`, the caspase-3 activation is 0.017% (inactive).

Turning to `C=CC(=O)OCCN(C)C`, the caspase-3 activation was -0.126% (inactive).

Turning to `CC(C)(C)C(O)(CCc1ccc(Cl)cc1)Cn1cncn1` (stereo unspecified), the caspase-3 activation was 3.2% (inactive).

Turning to `N#CCCCCC#N`, the caspase-3 activation is 0.323% (inactive).

As to `CN=C=O`, the caspase-3 activation is 1.04% (inactive).

In the case of `c1ccc(C2CO2)cc1` (stereo unspecified), the caspase-3 activation was -0.153% (inactive).

Consider `CCCCCC[N+](=O)[O-]`, for which the caspase-3 activation was -0.935% (inactive).

With `OCC(Cl)CCl` (stereo unspecified), the caspase-3 activation was 1.15% (inactive).

In the case of `COc1ccc(C=O)cc1`, the caspase-3 activation is 1.65% (inactive).

For `Nc1ccc(Cl)c(Cl)c1`, the caspase-3 activation is 0.307% (inactive).

Regarding `CC(=O)[O-].CC(=O)[O-].CC(=O)[O-].[Cr+3]`, the caspase-3 activation is 1.42% (inactive).

Consider `CC(=O)CCC(C)=O`, for which the caspase-3 activation was 0.261% (inactive).

`C=CC(=O)OCC(CC)CCCC` (stereo unspecified): the caspase-3 activation was 2.19% (inactive).

As to `CC(C#N)CCC#N` (stereo unspecified), the caspase-3 activation is 0.584% (inactive).

Values taken from PubChem BioAssay (NCATS).
